Data: PubChem BioAssay (NCI)
Compounds without any hit were thinned out: in the full panel of roughly 83,000, 20% have a hit.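 Growth was measured after 48 h exposure to one concentration of compound in 96-well plates. Values under 10 count as active.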 Calls of active or inactive are those of the source.

Legend:
Assay in all cases: NCI-60 one-dose screen, 48 h (100 = growth as untreated, 0 = no growth, -100 = all killed)
Conditions in all cases: 10 µM unless noted
NCI-H23 lung = tested on: NCI-H23 lung
NCI-H226 lung = tested on: NCI-H226 lung
NCI-H322M lung = tested on: NCI-H322M lung
HOP-62 NSCLC = tested on: HOP-62 NSCLC
NCI-H460 lung = tested on: NCI-H460 lung
HOP-92 NSCLC = tested on: HOP-92 NSCLC
NCI-H522 lung = tested on: NCI-H522 lung
A549/ATCC NSCLC = tested on: A549/ATCC NSCLC
786-0 renal = tested on: 786-0 renal

Measured: growth

Cl.[Pt].[c-]1ccccc1-c1ccccn1.c1ccc(P(c2ccccc2)C([PH+](c2ccccc2)c2ccccc2)[PH+](c2ccccc2)c2ccccc2)cc1
active: NCI-H23 lung 5.59% | NCI-H226 lung 7.37% | NCI-H460 lung 5.2% | HOP-92 NSCLC -17% | NCI-H522 lung 9.94%
inactive: NCI-H322M lung 12.5% | HOP-62 NSCLC 25.1% | A549/ATCC NSCLC 14.6% | 786-0 renal 22.8%

CC(=O)Nc1ccc2c(c1)Cc1c(F)cccc1-2
inactive: NCI-H23 lung 94.9% | NCI-H226 lung 89.4% | NCI-H322M lung 112% | HOP-62 NSCLC 116% | NCI-H460 lung 92.2% | HOP-92 NSCLC 89% | NCI-H522 lung 89% | A549/ATCC NSCLC 92% | 786-0 renal 115%

COC(=O)c1ccc(CSc2nnc(-c3ccncc3)o2)cc1
inactive: NCI-H23 lung 105% | NCI-H226 lung 102% | NCI-H322M lung 93.4% | HOP-62 NSCLC 92.4% | NCI-H460 lung 108% | HOP-92 NSCLC 108% | NCI-H522 lung 86.3% | A549/ATCC NSCLC 99.9% | 786-0 renal 100%

COc1ccc(O)c(-c2cc(-c3ccccc3)c(C#N)c(=O)[nH]2)c1
inactive: NCI-H23 lung 84.1% | NCI-H226 lung 88.5% | NCI-H322M lung 96.4% | HOP-62 NSCLC 85.5% | NCI-H460 lung 92.5% | HOP-92 NSCLC 61.5% | NCI-H522 lung 65.6% | A549/ATCC NSCLC 84.1% | 786-0 renal 85.4%

COc1cc2c(cc1OC)-c1ccc3cc4c(cc3c1N(CCCn1ccnc1)C2)OCO4
active: NCI-H460 lung 6.34% | NCI-H522 lung -19.1%
inactive: NCI-H23 lung 16.6% | NCI-H226 lung 51.9% | NCI-H322M lung 76.9% | HOP-62 NSCLC 24.9% | HOP-92 NSCLC 26.8% | A549/ATCC NSCLC 56.2% | 786-0 renal 35.1%

COc1cc(C(=O)/C=C/c2c(-c3ccc(F)cc3)nc3ncccn23)cc(OC)c1OC
inactive: NCI-H23 lung 39.3% | NCI-H226 lung 63.4% | NCI-H322M lung 69.9% | HOP-62 NSCLC 68.1% | NCI-H460 lung 21.6% | HOP-92 NSCLC 23.6% | A549/ATCC NSCLC 61.1% | 786-0 renal 70.7%
active: NCI-H522 lung -0.92%

O=C1NN(C(=O)c2ccc(O)cc2)C(c2ccccc2)=N/C1=C\c1cn(-c2ccccc2)nc1-c1ccccc1
inactive: NCI-H23 lung 98.3% | NCI-H226 lung 103% | NCI-H322M lung 97% | HOP-62 NSCLC 92% | NCI-H460 lung 100% | HOP-92 NSCLC 94.9% | NCI-H522 lung 85% | A549/ATCC NSCLC 99.7% | 786-0 renal 94%

COc1ccc2cc(-c3ccc(C(=O)NN)c(C)n3)ccc2c1
inactive: NCI-H23 lung 95.5% | NCI-H226 lung 103% | NCI-H322M lung 94.6% | HOP-62 NSCLC 101% | NCI-H460 lung 104% | HOP-92 NSCLC 96.2% | NCI-H522 lung 69.8% | A549/ATCC NSCLC 93.1% | 786-0 renal 95.1%

N[C@H]1CCC[C@@H]1NCCCCN1C(=O)c2cccc3cccc(c23)C1=O
inactive: NCI-H23 lung 71% | NCI-H226 lung 83.8% | NCI-H322M lung 54.9% | HOP-62 NSCLC 76.2% | NCI-H460 lung 39.4% | HOP-92 NSCLC 51.4% | NCI-H522 lung 57.1% | A549/ATCC NSCLC 53.3% | 786-0 renal 54.8%

CCCc1cc(=O)oc2c3c(c4c(c12)OC(C)(C)C=C4)O[C@@H](C)[C@H](C)C3=O
inactive: NCI-H23 lung 61.1% | NCI-H226 lung 89.8% | NCI-H322M lung 81% | HOP-62 NSCLC 102% | NCI-H460 lung 60.5% | HOP-92 NSCLC 43.7% | NCI-H522 lung 71.9% | A549/ATCC NSCLC 64.5% | 786-0 renal 72.8%

CCOC(=O)c1c(C)[nH]c(C(=O)CCC(=O)OC)c1C
inactive: NCI-H23 lung 98.3% | NCI-H226 lung 95.8% | NCI-H322M lung 98.5% | HOP-62 NSCLC 98.7% | NCI-H460 lung 110% | HOP-92 NSCLC 84.6% | NCI-H522 lung 72.5% | A549/ATCC NSCLC 93.3% | 786-0 renal 92.9%

Cc1c(C)c2c(c(C)c1NC(=O)/C=C\C(=O)O)CCC(C)(CCCC(C)CCCC(C)CCCC(C)C)O2 (stereo unspecified)
active: NCI-H226 lung -85.9% | HOP-62 NSCLC -13.4%
inactive: NCI-H23 lung 60.8% | NCI-H322M lung 102% | NCI-H460 lung 72.1% | HOP-92 NSCLC 45.5% | NCI-H522 lung 66.7% | A549/ATCC NSCLC 61.1% | 786-0 renal 33.5%

COc1ccccc1C(=O)NC(=S)Nc1ccc(-c2nc3ccccc3[nH]2)cc1
inactive: NCI-H23 lung 58.4% | NCI-H226 lung 46.3% | NCI-H322M lung 80.7% | HOP-62 NSCLC 46.2% | HOP-92 NSCLC 101% | NCI-H522 lung 91.4% | A549/ATCC NSCLC 58.7% | 786-0 renal 41.5%
active: NCI-H460 lung 4.59%

Nc1nc(I)c2ncn(C3OC(CO)C(O)C3O)c2n1 (stereo unspecified)
inactive: NCI-H23 lung 112% | NCI-H226 lung 91.6% | NCI-H322M lung 105% | HOP-62 NSCLC 95.8% | NCI-H460 lung 110% | HOP-92 NSCLC 223% | NCI-H522 lung 88.9% | A549/ATCC NSCLC 103% | 786-0 renal 103%
